Sampled rows, rich in hits. Any-hit rate of the full collection: about 19%.
TDP1 cell noCPT: qHTS for Inhibitors of human tyrosyl-DNA phosphodiesterase 1 (TDP1): qHTS in cells in absence of CPT; DT40 Tdp1-/- hTDP1 cells, no CPT, ATP luminescence, 48 h; Potency, µM (series often up to 46.2 µM), for the others: at the top dose activity change, negative = growth inhibition, hits mostly inhibitors; 420,000 tested, 15% active; also: potency is read from the fitted curve at half-maximal effect; % is scaled to controls: 0 for no effect and ±100 for the full control effect; nearly all actives have a fitted effect of over 55% in size
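A cellular qHTS used chicken DT40 cells lacking endogenous Tdp1 but carrying stably transfected human TDP1. Compounds were applied without camptothecin, and cell growth kinetics were judged by ATP-dependent luminescence after ≥48 hr.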
IL1B secr inh: blocks inflammasome-driven IL-1 beta release | THP-1 LPS/ATP IL-1B secretion, AlphaLISA, 16 h; stronger effect = lower value | 360,000 tested, 4.7% active | activity change, % at 57.5 µM; in the data active = activity change below about -50%; inconclusive = mostly about -30% to -49%; also: % is scaled to controls: 0 for no effect and ±100 for the full control effect
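THP-1 cells pretreated 1 hr with compounds (up to 57.5 uM final), then stimulated with LPS (250 ng/mL final) plus ATP (1.25 mM final); secreted IL-1B measured by AlphaLISA after 16 hr, decreased signal indicating inhibition.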
HepG2 viability: kills HepG2 cells in TGF-b inhibitor counter-screen. Potency, µM (highest dose often 46.1 µM), for the others: at the highest dose activity change, negative = cytotoxicity, actives largely listed as cytotoxic. HepG2 CAGA-GFP viability, ATP luminescence, 18 h. AID 588856. 410,000 tested, 0.76% active; also: potency is read from the fitted curve at half-maximal effect
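HepG2 CAGA-GFP cells (1000/well, DMEM with 1% FBS) received compound, then TGF-beta at 500 pg/mL final, and were incubated 18 hours at 37 degrees C. Viability was read by CellTiter-Glo luminescence. Media-only wells were set as complete cell-killing and DMSO as no toxicity.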
DT40 TDP1 CPT: growth inhibition of DT40 Tdp1-/-;hTDP1 cells with camptothecin (screen for TDP1 inhibitors); chicken DT40 Tdp1-/-;hTDP1 cells + 20 nM CPT, ATP luminescence, 48 h; Potency, µM (highest dose often 46.2 µM), for the others: top-dose activity change, negative = growth inhibition, usual class: inhibitors; 420,000 tested, 12% active; AID 686979; also: potency is read from the fitted curve at half-maximal effect; % is scaled to controls: 0 for no effect and ±100 for the full control effect; nearly all actives have a fitted effect of over 55% in size
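Chicken DT40 Tdp1-/- cells stably complemented with human TDP1 were seeded at 400 cells/well in medium containing 20 nM camptothecin, exposed to pin-transferred compounds, and grown at 37 °C for at least 48 hr. Viability was read as ATP luminescence.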
TGFb SMAD3 inh: inhibitors of TGF-b signaling | HepG2 CAGA-GFP TGF-b/SMAD3 reporter, GFP fluorescence, 18 h; TGF-beta stimulated, 500 pg/mL final | Potency, µM (top dose mostly 46.1 µM), for inactives: top-dose activity, negative = inhibition, actives largely listed as inhibitors | 410,000 tested, 1.2% active; also: potency is read from the fitted curve at half-maximal effect; % is scaled to controls: 0 for no effect and ±100 for the full control effect; nearly all actives have a fitted effect of over 65% in size
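Inhibition was scored as loss of TGF-beta-induced (500 pg/mL final, 18 hours, 37 degrees C) GFP in HEPG2 cells carrying a CAGA-GFP reporter, in DMEM with 1% FBS. Well GFP was summed per cell; Activity was normalised to unstimulated and stimulated DMSO wells, then concentration-response fitting.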
TDP1 block: blocks human tyrosyl-DNA phosphodiesterase 1 | Q9NUW8 | recombinant TDP1, AlphaScreen DNA substrate cleavage | Potency, µM (titrated, usually from 130 µM), for the others: top-dose activity change, negative = inhibition, usual class: inhibitors | 350,000 tested, 0.28% active; also: potency is read from the fitted curve at half-maximal effect; % is scaled to controls: 0 for no effect and ±100 for the full control effect; nearly all actives have a fitted effect of over 40% in size
Target sequence (Q9NUW8 whole entry, looked up): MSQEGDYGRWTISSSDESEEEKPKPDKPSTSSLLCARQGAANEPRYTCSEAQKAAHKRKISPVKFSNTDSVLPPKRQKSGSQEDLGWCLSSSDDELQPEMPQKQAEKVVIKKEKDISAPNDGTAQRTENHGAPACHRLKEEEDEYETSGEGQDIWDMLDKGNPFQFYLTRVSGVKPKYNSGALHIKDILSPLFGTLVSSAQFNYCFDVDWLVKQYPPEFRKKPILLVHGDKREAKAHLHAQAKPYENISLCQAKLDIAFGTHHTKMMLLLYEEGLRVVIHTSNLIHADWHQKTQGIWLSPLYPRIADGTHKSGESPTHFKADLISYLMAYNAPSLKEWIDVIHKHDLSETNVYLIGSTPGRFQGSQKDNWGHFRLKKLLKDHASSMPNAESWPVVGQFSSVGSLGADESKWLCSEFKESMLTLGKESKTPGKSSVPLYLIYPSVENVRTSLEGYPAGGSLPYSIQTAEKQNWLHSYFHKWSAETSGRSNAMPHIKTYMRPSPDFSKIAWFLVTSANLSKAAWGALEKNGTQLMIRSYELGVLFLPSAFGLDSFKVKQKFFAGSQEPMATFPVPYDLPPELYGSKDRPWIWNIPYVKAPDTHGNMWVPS
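Recombinant human Tdp1 (E. coli-expressed, 1 nM final) preincubated with compounds 15 min at room temperature, then 5'-biotin/3'-phosphotyrosine-FITC DNA substrate (15 nM final) added for 5 min. AlphaScreen beads (10 ug/ml final) added 10 min; cleavage lowers signal.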
Starred values were filed as active, the others as inactive; ? = inconclusive; · = no result given. Unless noted, calls follow the shape of the dose curve; as a rule, active = well fitted curve in the direction sought with a large enough effect; inconclusive = small, poorly fitted or top-dose-only effect, or another doubt; inactive = no such curve, though single readings can be large; an effect the other way counts as inactive or inconclusive.

SMILES	TDP1 cell noCPT	IL1B secr inh	HepG2 viability	DT40 TDP1 CPT	TGFb SMAD3 inh	TDP1 block
COc1ccc(NC(=O)c2cc(-c3cc(Cl)ccc3OC)n[nH]2)c(OC)c1	?	?	-28%	23µM*	-3%	·
Cc1ccc(NC(=O)c2cccc3c(=O)c4c([nH]c23)CCCC4)c(C)c1	?	·	9%	?	-4%	6%
Cc1cc(OC(=O)c2ccco2)c(Sc2ccccc2[N+](=O)[O-])c(=O)o1	18µM*	7	-11%	?	-2%	0%
COc1cc2c(cc1OC)C(=O)N1[C@H]3c4cc(C)ccc4OC[C@@H]3[C@H](c3ccccc3)[C@]1(C)C(=O)N2	21µM*	-51*	2%	18µM*	-5%	2%
NNc1nc(-c2ccccc2Cl)c2cc(Br)ccc2n1	5.2µM*	15	-49%	21µM*	?	·
CCCCCC(=O)N1CCN(S(=O)(=O)c2ccc3c(c2)OCCO3)CC1	-20%	9	-25%	-4%	-5%	4%
COc1cc(C2C3C(=O)N(c4ccccc4)C(=O)C3ON2c2ccccc2)cc(OC)c1OC (centres undefined)	-3%	17	7%	6%	-8%	5%
CC12c3ccccc3C(c3ccccc31)C1C(=O)N(c3ccncc3)C(=O)C12 (centres undefined)	16µM*	0	4%	16µM*	7%	2%
CCCNC(=O)NCCc1ccncc1	-8%	59	-1%	-3%	2%	-2%
COc1ccc(C(=O)c2cn(Cc3ccccc3OC)c3cc4c(cc3c2=O)OCO4)cc1	?	·	2%	?	-1%	3%
Fc1cccc(-n2ncc3c2ncn2nc(COc4ccc(Cl)cc4)nc32)c1	-6%	·	2%	-4%	·	5%
COc1ccc(NCc2nnc(SCC(=O)Nc3ccccc3)n2C)cc1	9%	2	5%	14%	-2%	1%
CC(=O)CC(C)(C)NC(C)=S	1%	-6	17%	14%	-1%	·
CCn1c(-c2ccc(-c3ccccc3)cc2)c[nH]c1=S	?	0	-11%	?	-13%	8%
COc1ccc(CCn2c(-c3ccccc3)nc3c(c(=O)c4ccccc4n3C)c2=O)cc1	·	·	·	·	·	3%
Cc1c(Cl)cnc(NC(=O)COC(=O)/C=C/c2ccco2)c1Cl	-2%	-2	-2%	5%	-10%	?
O=C(Nc1nc(-c2cccs2)cs1)c1ccc(S(=O)(=O)N2CCCC2)cc1	?	-72*	-16%	?	?	5%
CC(/C=C/c1ccccc1)=N/NC(=O)c1cnccn1	-16%	?	-7%	8%	6%	-5%
CN1c2ccccc2C(O)=C(C(=S)Nc2ccc(Cl)cc2)S1(=O)=O	21µM*	-13	-48%	16µM*	-10%	3%
CC(C)(C)OC(=O)N1CCN(C(c2ccnc3ccccc23)c2nnnn2-c2ccc3c(c2)OCCO3)CC1 (centres undefined)	16µM*	6	·	?	·	·
CC(=O)Nc1ccc(-c2ccnc3c2CC(C)(C(=O)Nc2ccc(C(C)C)cc2)O3)cc1 (centres undefined)	21µM*	-84*	-21%	23µM*	?	·
O=C(Nc1ccn(CCCNCC2CCCCC2)c(=O)n1)OCc1ccccc1	?	-21	-41%	?	-16%	·
CC(C)(C)c1cc(NC(=O)C2(C)CCN2C(=O)c2ccccc2CCc2ccccc2)no1 (centres undefined)	21µM*	6	-30%	?	-4%	·
CCOC(=O)c1sc2nc(C)nc(NCc3cccnc3)c2c1C	?	21	4%	6%	1%	3%
O=C1C2=C(Nc3ccccc3SC2c2c(F)cccc2Cl)c2ccccc21 (centres undefined)	?	·	-5%	15µM*	-28%	7%
SMILES	TDP1 cell noCPT	IL1B secr inh	HepG2 viability	DT40 TDP1 CPT	TGFb SMAD3 inh	TDP1 block
Cc1cc(Cl)c(OCCN2C(=O)NC(C)(C)C2=O)c(Br)c1	-23%	31	-4%	?	-5%	0%
Cc1c(O)ccc(C(=O)CN2CCN(c3ccccc3F)CC2)c1O	23µM*	12	-21%	?	-17%	3%
CCOC(=O)COC(=O)c1ccc(Oc2cc(C)nc(SC)n2)cc1	-4%	6	0%	22%	-26%	-4%
COc1ccc(/C=C/C(=O)Nc2sc3c(c2C(N)=O)CCC(C)C3)cc1OC (centres undefined)	·	·	-4%	·	20%	·
CN1C2C=C3C(C#N)=C(N)C(C#N)(C#N)[C@H](c4c(F)cccc4F)[C@H]3C1CC2 (some centres undefined)	10µM*	-93*	-15%	7.3µM*	2%	6%
COc1ccc(N2CCN(C(=O)c3cccc(-n4c(C)nc5cccnc54)c3)CC2)cc1	23µM*	·	3%	16µM*	-15%	8%
Cc1cccn2c(=O)c(C(=O)NC3CCCCC3C)c(O)nc12 (centres undefined)	15µM*	31	-17%	?	11%	0%
Cc1cccc2c1-c1sc(C(=O)N3CCN(c4ccccc4)CC3)cc1CO2	16µM*	·	-32%	8.2µM*	-21%	4%
Fc1ccccc1-c1ccc(/C=N/Nc2nc3ccccc3[nH]2)o1	?	0	-57%	?	13µM*	11%
CC1=CC(C)(C)Nc2ccc(OC(=O)C(C)N3C(=O)c4ccccc4C3=O)cc21 (centres undefined)	2.6µM*	0	-99%	2.1µM*	18µM*	11%
C(=N\Nc1nc2ccccc2[nH]1)/c1ccc2c(c1)OCCO2	?	41	-53%	?	?	10%
O=C(Nc1ccc(-c2nc3ncccc3o2)cc1)c1ccc([N+](=O)[O-])o1	3.7µM*	-80*	-22%	8.2µM*	?	7%
Cc1ccc(C)c(-c2nnc(NC(=O)c3ccc([N+](=O)[O-])o3)o2)c1	15µM*	-10	-32%	15µM*	-30%	·
N#Cc1ccccc1OCCCN1CCC(Cc2ccccc2)CC1	16µM*	?	-41%	?	0%	3%
Cc1ccc(N2C(=O)CCSC23C(=O)N(Cc2ccc(F)cc2)c2ccccc23)cc1 (centres undefined)	8.2µM*	·	-63%	8.2µM*	?	-8%
Cc1cccc(-c2nn(C(=S)Nc3ccccc3)cc2-c2ccnc3ccccc23)n1	·	·	·	·	·	10%
COC(=O)c1c(NC(=O)CC2SC(N)=NC2=O)sc2c1CCC(C(C)(C)C)C2 (centres undefined)	?	-53*	-82%	?	?	3%
Cc1cc(-n2c(SCC(=O)Nc3ccc(F)c(F)c3)nc3n[nH]c(C)c3c2=N)ccc1Cl	1.5µM*	-6	-3%	2.6µM*	?	0%

Compound activity (PubChem)
